# Data reported in ChEMBL document CHEMBL3988442, “University of Dundee, Small-Polar-MMV Screening Library” (2021).
# Among all 48,000 compounds or so, about 13,000 (27%) showed an effect of 50% or more. Some of the results follow.
# System: Wolbachia pipientis
# Experiment: Anti-Wolbachia Cell-Based Screen
# Type: functional
# Set-up: scale not given: in the data most compounds retested in dose-response had high values
# Settings: 5 µM
row,Structure (SMILES),Percent Effect
1,COc1ccc(OC)c(-n2c(COC(C)C)n[nH]c2=O)c1,-3.997%
2,CNS(=O)(=O)CCCN1CCN(C(C)c2cccnc2)CC1 (configuration not stated),7.44%
3,Cc1ccc(C(=O)OC(C)Cn2cccn2)c(=O)[nH]1 (configuration not stated),-0.638%
4,O=C(c1ccnnc1)N1CCO[C@H]2[C@H](Oc3cccnc3)CC[C@@H]21,84%
5,O=c1[nH]c(=O)n(CC(O)c2ccc(F)cc2F)cc1Cl (configuration not stated),-0.7239%
6,Cc1nn(C)c(N(C)C)c1CNCc1cccc(Cn2cccn2)c1,3.492%
7,Cc1ccccc1CSc1nc(N)cc(N2CCCC(C(N)=O)C2)n1 (configuration not stated),-15%
8,CC1CCCCN1C(=O)Cn1cnc(C#N)n1 (configuration not stated),-6.637%
9,O=C(NC[C@@H]1CCCO1)c1cccnc1N1CCCC1c1ccccn1 (some centres not stated),123.2%
10,CN(C)C(=O)CCCn1ccc(NCc2ccc(C#N)cc2)n1,-12.19%
11,Cc1ccc2c(C)c(C(=O)NCCc3csc(N)n3)oc2c1,32.42%
12,C[C@@H]1CN(CCC(=O)N(C)Cc2ccccc2)CC[C@@]1(O)C1CCC1,22.93%
13,CC1CCN(CC2CCCN(C(=O)Nc3ccccn3)C2)CC1 (configuration not stated),-7.919%
14,O=C(NCc1cc2n(n1)CCCN(Cc1ccc(Cl)s1)C2)C1CCC1,-18.59%
15,CSc1c[nH]nc1NS(=O)(=O)c1cc(F)ccc1Cl,16.47%
16,Cn1ccnc1CN1CCC2(CC(=O)N(c3ccsc3)C2)C1.O=C(O)C(F)(F)F (configuration not stated),6.522%
17,COc1ccc(CN2CCC3(CCCNC3)C2)cc1Cn1cccn1 (configuration not stated),-22.52%
18,Cc1nnc(N2CCOC(Cn3cccn3)C2)c(C#N)c1C (configuration not stated),-2.698%
19,Cc1cc(C)cc(N(C)S(=O)(=O)c2cc(C(=O)O)cs2)c1,-4.793%
20,CCc1noc(CNc2ccc(F)cc2OCC2CC2)n1,-5.752%
21,O=C(O)C(F)(F)F.O=C(c1cccs1)N1CC[C@@H]2CN(C3CCOCC3)CCO[C@@H]2C1,103%
22,CC[C@H]1N(Cc2ccc(OC)cc2)CCC[C@]12CCC(=O)N2C,102.5%
23,CN1CCN(C(=O)[C@H]2C[C@@H]3CN(c4ncc(F)cn4)C[C@@H]3N2C)CC1.O=C(O)C(F)(F)F.O=C(O)C(F)(F)F.O=C(O)C(F)(F)F,6.01%
24,O=C(O)C(F)(F)F.O=S(=O)(C1CC1)N1CCO[C@@H]2CN(Cc3cccs3)C[C@@H]2C1,3.839%

row,Structure (SMILES),Percent Effect
1,OCC1CCCCN1CCn1ccnc1-c1ccc2c(c1)OCCO2 (configuration not stated),3.348%
2,COc1cc(F)ccc1N(C)Cc1ccncc1,-8.772%
3,COCCN(C)CCN1CC2(CCN(C3CCNCC3)CC2)OC1=O,0.09435%
4,Fc1ccc2[nH]c(CO[C@H]3CN(CC4CC4)C[C@H]3F)nc2c1,-6.025%
5,CCCn1ncc(-c2nc3c(cnn3CC)[nH]2)c1C,-25.23%
6,CCCNC(=O)CN1CCC(NCc2c(C)nn(C)c2OC)CC1,-12.27%
7,O=C(NC1CCS(=O)(=O)C1)c1sccc1-c1ccc(F)cc1 (configuration not stated),12.15%
8,CO[C@@H](C(=O)NC1CCOCC1)c1ccccc1,-10.4%
9,CN(Cc1ccc(OCC(=O)N2CCOCC2)cc1)S(C)(=O)=O,-1.865%
10,Cn1ccnc1CN1C[C@@H](F)[C@@H](OCc2nc3cnccc3[nH]2)C1,4.118%
11,CCNC(=O)[C@@H]1C[C@@H](NC(=O)c2cccnc2O)CN1Cc1ccsc1,9.29%
12,Cc1cccc(CN2CCC3(CCCN(Cc4cnn(C)c4)C3)C2=O)n1 (configuration not stated),94.18%
13,OCc1cn(CC2CCN(C3CCSC3)CC2)nn1 (configuration not stated),-25.36%
14,COc1ccc(OCc2sc(C3(O)CCCNCC3)nc2C)cc1.Cl (configuration not stated),-5.149%
15,CCn1ccc(CN(C)C(=O)CSc2nnc(N)s2)n1,5.02%
16,CC(=O)NCCOc1c(C)cccc1C,-5.514%
17,O=C1N(c2ccccc2)Cc2nc(=O)[nH]n21,8.633%
18,Cc1nccc(NCc2cncc3c2CCN(CC2CCOC2)C3)n1.Cl.Cl (configuration not stated),113.7%
19,Cc1cnc(CN2CCN(C(C)c3nc(C(C)C)no3)CC2)cn1 (configuration not stated),10.96%
20,COc1ccc(CC(=O)N2CCCC2Cn2cc(C)cn2)c(OC)c1 (configuration not stated),126.4%
21,CS(=O)(=O)NC[C@@H]1OC[C@H]2CN(Cc3ccsc3)CC[C@H]21.O=C(O)C(F)(F)F,83.99%
22,Cc1ccc(F)c(NC(=O)CCC(=O)N(C)Cc2cc(C3CC3)[nH]n2)c1,-39.88%
23,CN(C)C(=O)c1cc(-c2ccc(S(C)(=O)=O)cc2)c2cnn(C)c2n1,108.3%
24,O=C(O)CSc1nnc(-c2ccco2)n1-c1ccccc1C(F)(F)F,-16%

row,Structure (SMILES),Percent Effect
1,COc1cc(CC(=O)Nc2cccc(C(=O)N(C)C)n2)ccc1C,-9.433%
2,CCC(CC)C(=O)NS(=O)(=O)c1ccc(C#N)cc1C(F)(F)F,103.7%
3,Cc1c(C(=O)NC2CCCOC2)nnn1-c1ccc(Cl)cc1F (configuration not stated),-27.09%
4,COc1ccc(S(=O)(=O)NCCn2cnc(C)cc2=O)cc1C,93.11%
5,Cc1cc(C)n(C2CCCN(C(=O)C3=NN(C)C(=O)CC3)C2)n1 (configuration not stated),-1.412%
6,CCc1ccc(CCNc2ncnc3c2CCN(C(=O)C2CC2)C3)cc1,-23.9%
7,Cc1cccn2cc(CN3CCCC(c4ccn[nH]4)C3)nc12 (configuration not stated),3.062%
8,COc1ccccc1OCc1cc(C(=O)N2CCS(=O)(=O)CC2)n[nH]1,-14.83%
9,CCC(=O)N1CCC[C@]2(C(=O)N(C)C)CN(c3ccccn3)C[C@@H]2C1.O=C(O)C(F)(F)F,98.59%
10,Cc1ccc(-n2ncc(C(=O)N3CCCC3c3cnn(C)c3)c2C)cc1 (configuration not stated),102.1%
11,CCn1nnnc1-c1cccc(NC(=O)CCn2cc(C)cn2)c1,2.601%
12,CC(=O)N1CCC(n2ccc(-c3cnc(NCC(C)C)nc3)n2)CC1,75.49%
13,COc1ccc(CN(C)CC2CCCN2c2cccnn2)cc1F (configuration not stated),12.57%
14,CN(C)C(=O)Cc1ccc(-c2cccc3c2CCNC3)cc1,105%
15,CN(Cc1cccnc1)[C@@H]1CN(C(=O)c2ccco2)[C@@H]2CCCO[C@H]12,99.41%
16,CCOCC(O)CN1CCN(C(=O)c2cccc3[nH]ncc23)CC1 (configuration not stated),-8.301%
17,Cc1ccc(N2CCCC3(CCN(C(=O)c4sccc4C)C3)C2)nn1 (configuration not stated),-21.87%
18,CN(c1nc(Cn2cc(Br)ccc2=O)cs1)C1CC1,-13.88%
19,Cc1noc(C(C)C)c1C(=O)NCC1CCN(c2ccccc2)C1 (configuration not stated),-7.701%
20,COc1ccccc1N1CC(NC(=O)c2cc(C(C)C)nn2C)CC1=O (configuration not stated),186.5%
21,NC(=O)c1cccc(CNC(=O)NCCOc2ccc(F)c(F)c2)c1,0.2822%
22,Cc1nc(CNCC2CN(C3CC3)CCO2)cs1 (configuration not stated),87.5%
23,CC(C)C1CN(C(=O)c2csc(CN(C)C)n2)CCC(=O)N1CC1CC1 (configuration not stated),-2.363%
24,Cc1ccccc1N1CCN(C(=O)c2ccc[nH]2)C(C)C1 (configuration not stated),-11.11%

row,Structure (SMILES),Percent Effect
1,CCOC(C(=O)N1CCn2c(C)nnc2C1)c1ccccc1 (configuration not stated),-1.753%
2,Cc1nc2[nH]cnc(NCCN3CCOCC3)c-2n1,110.5%
3,COC(=O)CCCNC(=O)c1cc(COc2cncc(Cl)c2)on1,3.929%
4,CC(C)CN1CCC(NC(=O)c2ccc(F)cc2I)CC1,2.48%
5,Cc1cc(NC(=O)C(C)N2CCN(c3nc(C)ns3)CC2)on1 (configuration not stated),15.5%
6,CCS(=O)(=O)N1CCC(OCCCc2ccccc2)C1 (configuration not stated),-14.61%
7,Cc1cc(S(=O)(=O)N2CCC(N3CCC(O)C3)CC2)c(Cl)cc1Cl (configuration not stated),-12.47%
8,CC(C)NC(=O)N1CCOC2(CCCN(c3cccc(C#N)c3)C2)C1 (configuration not stated),-9.45%
9,Cc1ccc(CN2Cc3nccn3CC(Cn3cccn3)C2)s1.O=C(O)C(F)(F)F (configuration not stated),93.7%
10,NCc1cnn(-c2ccccc2C(=O)NCCCn2ccnc2)c1,-6.38%
11,Cc1nc(C)c(CC(=O)N2CCC(Oc3ccccc3)CC2)c(=O)[nH]1,3.027%
12,CCNC(=O)[C@@H]1C[C@@H](NC(=O)c2cc(C)on2)CN1Cc1ccccn1,121.6%
13,CCCNC(=O)Nc1cc2c(cc1SC)OCCO2,21.87%
14,Cn1nnc2c1C(COCC1CC1)CN(C(=O)C1=CCCC1)C2 (configuration not stated),-1.372%
15,CCCc1nc(C)cc(N2CCC3(CCC(=O)N(CCOC)C3)CC2)n1,0.7545%
16,O=C(NCCN1CCCCC1)c1ccn(-c2ccccc2)n1,106.8%
17,CC(C)C(C(=O)N1CCCN(Cc2nccn2C)CC1)N1CCCC1 (configuration not stated),74.16%
18,CC(NC(=O)N1CCC2(C1)OCCO2)c1ccc(F)cc1Cl (configuration not stated),-14.1%
19,CNC(=O)NCC(CO)Cc1cccc(OC(F)(F)F)c1 (configuration not stated),137.5%
20,O=C(NC(C1CC1)C1CC1)c1cccc[n+]1[O-],1.029%
21,Cc1ccc(C)c(C(NC(=O)C2CC2)c2cccnc2)c1 (configuration not stated),-2.241%
22,CC(C)CCc1noc(CN2CCCC(CNS(N)(=O)=O)C2)n1 (configuration not stated),-3.11%
23,CCN1C(=O)C2(CCOCC2)c2cc(NC(=O)c3cnoc3C)ccc21,-1.334%
24,Cc1ncnc2c1CCN(c1ccccn1)CC2.O=C(O)C(F)(F)F,-1.048%

row,Structure (SMILES),Percent Effect
1,COCCN1CCCC2(CCN(c3cccc(C(F)(F)F)n3)C2)C1=O (configuration not stated),-1.331%
2,CC(C1CCN(Cc2c(Cl)cncc2Cl)CC1)N1CCN(C)CC1 (configuration not stated),-10.06%
3,O=C(NCc1nnc2n1CCC2)N1CCc2sccc2C1,90.24%
4,O=C(Nc1ccc(F)cc1)N1C[C@H]2CC[C@@H]1CN(Cc1cccnc1)C2,-11.36%
5,Cc1cccc(COc2ccc(C(C)NS(N)(=O)=O)cc2)c1 (configuration not stated),134.5%
6,CC(C)C[C@H](N)COc1cccc(F)c1Oc1cccc(Cl)c1,101.2%
7,Cc1nc(C)c(C(=O)NCCNc2cc(N3CCCC3)ncn2)s1,20.28%
8,Cc1ccc(C(=O)NC(CN2CCCC2=O)c2ccccc2)c(=O)[nH]1 (configuration not stated),-15.69%
9,CCC(O)(CNCc1cc[nH]n1)c1ccc(Br)cc1 (configuration not stated),7.461%
10,CC(C)c1ncc2c(n1)CN(c1ncnc3[nH]ccc13)CC2,96.63%
11,CCN(CC)C(=O)c1ccc(Cl)c(NC(=O)c2cnc(C)cn2)c1,101.4%
12,COCCN1CCC(NC(=O)NCC2(c3cccc(F)c3)CC2)C1 (configuration not stated),7.702%
13,Cc1cc(CS(=O)(=O)c2ccccc2)no1,-12.79%
14,CC(Cn1cccn1)C(=O)N1CCC(NS(C)(=O)=O)CC1 (configuration not stated),-5.413%
15,COCC(=O)NC[C@]12COC[C@H]1CN(Cc1ccc3c(c1)OCO3)C2.O=C(O)C(F)(F)F,110%
16,CN(CC(=O)N1CCCCC1c1nccs1)C1CC1 (configuration not stated),114.2%
17,CCn1cc(NC(=O)NCC(O)c2ccccc2)cn1 (configuration not stated),-11.2%
18,Cc1ccc(-c2ccnc(N[C@H]3COC[C@@H]3N3CCCC3)n2)c(C)n1,-11.11%
19,Cc1cc(NC(=O)N2CCOCC2)nn1-c1cccc(Cl)c1,1.002%
20,CC1(C)OC(=O)N(CCCOc2ccc(F)cc2)C1=O,96.74%
21,Cc1noc(C)c1C(C)NC(=O)N1CCN(c2cccs2)CC1 (configuration not stated),5.123%
